{
  "source": "PubChem BioAssay AID651908",
  "about": "(Vanderbilt Specialized Chemistry Center, 2012)",
  "target": "Histone deacetylase 8 (Homo sapiens) (UniProt Q9BY41)",
  "sequence (Q9BY41 whole entry, looked up)": "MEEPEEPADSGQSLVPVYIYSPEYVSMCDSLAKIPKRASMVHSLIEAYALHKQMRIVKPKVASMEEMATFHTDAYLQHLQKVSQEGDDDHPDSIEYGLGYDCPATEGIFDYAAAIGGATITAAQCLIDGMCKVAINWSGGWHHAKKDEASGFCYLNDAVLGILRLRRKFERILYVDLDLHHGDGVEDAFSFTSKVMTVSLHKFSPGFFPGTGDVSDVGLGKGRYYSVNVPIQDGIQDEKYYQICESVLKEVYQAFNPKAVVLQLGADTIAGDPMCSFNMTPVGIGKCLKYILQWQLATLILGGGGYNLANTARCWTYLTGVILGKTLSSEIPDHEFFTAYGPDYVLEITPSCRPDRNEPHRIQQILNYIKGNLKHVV",
  "experiment": "inhibitors of recombinant human HDAC8 – biochemical, selectivity assay for E-cadherin restoration project, profiling panel (AID 651908)",
  "note": "Active and inactive are the calls of the source. No rule for the calls is given here.",
  "data": [
    {"molecule": "O=C(NCCCNC(=O)c1ccc[nH]c1=O)c1cc(-c2ccccc2)on1", "values": [
      {"measurement": "outcome", "result": "inactive"}
    ]}
  ]
}
